TbPYK inhibitor = T. brucei pyruvate kinase inhibition; AID 624173; Q57TT1; actives 0.12% (n = 410,000); TbPYK enzyme, Kinase-Glo Plus ATP luminescence, 45 min; Potency, µM (titrated, usually from 76.8 µM), for inactives: at the top dose activity, negative = inhibition, actives largely listed as inhibitors; note: nearly all actives have a fitted effect of over 50% in size
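Readout: single end-point luminescence (Kinase-Glo Plus, 10 min). Reaction conditions were TbPYK/substrate plus 130 uM ADP, 45 min at RT, pH 7.2 TEA buffer. No-enzyme wells served as controls, and data were normalized before concentration-response fitting.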
AmpC inh no detg = blocks E. coli AmpC beta-lactamase in detergent-free assay | P00811 | actives 0.52% (n = 330,000) | AmpC nitrocefin hydrolysis, absorbance 480 nm, 0.0001% Triton | Potency, µM (titrated, usually from 57.1 µM), for the others: at the top dose activity change, negative = inhibition, most hits filed as inhibitors;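 note: plate controls were no compound for no effect and no enzyme for full effect; nearly all actives have a fitted effect of over 20% in size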
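20 mM phosphate pH 7.0 + 0.01% (detergent screen) or 0.0001% Triton X-100; 5.3 nM AmpC reagent; cpd preinc 15 min RT; nitrocefin (800 uM stock) to start; A480 q20 s × 4 min; Activity was normalised to no-enzyme and no-compound control wells.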
LmPK inh = inhibitors of Leishmania mexicana pyruvate kinase; Q27686; purified LmPK, Kinase-Glo ATP luminescence, 1 h; Potency, µM (doses to about 57.5 µM), without a hit: at the highest dose activity change, negative = inhibition, usual class: inhibitors; actives 0.37% (n = 290,000)
Target sequence (Q27686 whole entry, looked up): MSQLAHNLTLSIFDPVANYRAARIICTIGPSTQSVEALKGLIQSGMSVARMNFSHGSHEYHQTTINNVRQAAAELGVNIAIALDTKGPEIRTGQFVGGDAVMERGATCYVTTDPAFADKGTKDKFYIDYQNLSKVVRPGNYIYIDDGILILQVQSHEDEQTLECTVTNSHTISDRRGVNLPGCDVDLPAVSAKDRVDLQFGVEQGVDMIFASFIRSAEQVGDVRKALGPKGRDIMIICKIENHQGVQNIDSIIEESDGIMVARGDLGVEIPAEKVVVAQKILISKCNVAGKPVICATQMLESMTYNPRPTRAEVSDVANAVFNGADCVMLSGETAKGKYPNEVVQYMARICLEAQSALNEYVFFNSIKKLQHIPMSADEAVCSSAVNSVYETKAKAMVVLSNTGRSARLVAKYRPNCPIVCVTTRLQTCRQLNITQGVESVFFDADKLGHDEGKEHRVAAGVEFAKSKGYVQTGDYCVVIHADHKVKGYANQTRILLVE
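Purified LmPK (0.1 nM) with 0.5 mM PEP and 0.1 mM ADP in imidazole buffer pH 7.2 with MgCl2/KCl, 1 h at room temperature. ATP formed was read by luciferase luminescence and normalized to no-enzyme and uninhibited controls.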
RE007 growth inh = less growth of the S. pombe RE007 Vpr strain; AID 651644; S. pombe RE007 Vpr strain, BacTiter-Glo ATP luminescence, 24 h; actives 0.21% (n = 360,000); Potency, µM (series often up to 92.2 µM), inactives show top-dose activity change, negative = less growth, usual class: inhibitors; active = well fitted falling curve with a large enough effect; inconclusive = small, poorly fitted or top-dose-only effect; inactive = no such curve, though single readings can be large or run the other way; note: nearly all actives have a fitted effect of over 50% in size
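Fission yeast RE007 carrying one integrated HIV-1 vpr copy, seeded at OD 0.01 in PMG+AL medium with 23 nL pinned compound. Grown 24 h at 30 degrees; viability read by BacTiter-Glo luminescence after 5 min.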
AmpC detergent = inhibitors of E. coli AmpC beta-lactamase with detergent; actives 0.041% (n = 370,000); P00811; AmpC hydrolysis of nitrocefin, absorbance 480 nm, 0.01% Triton; Potency, µM (titrated, usually from 114 µM), for the others: at the highest dose activity change, negative = inhibition, actives largely listed as inhibitors;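 note: 0% = no-compound wells and -100% = no-enzyme wells; nearly all actives have a fitted effect of over 25% in size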
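AmpC (5.3 nM in the dispensed reagent) in 20 mM phosphate pH 7.0 with 0.01% (detergent screen) or 0.0001% Triton X-100 was preincubated with compounds for 15 min at room temperature. Nitrocefin was then added from an 800 uM solution, and hydrolysis was followed at 480 nm.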
FBPA Giardia inh = Giardia lamblia aldolase inhibition; A8B2U2; purified Giardia FBPA; Potency, µM (top dose mostly 59.6 µM), inactives show at the top dose activity, negative = inhibition, actives largely listed as inhibitors; actives 0.71% (n = 290,000); AID 2451; note: nearly all actives have a fitted effect of over 55% in size
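Giardia FBPA (40 nM reagent) was preincubated 10 min at RT with compound (up to 57.5 uM final), then substrate plus GAPDH/TPI/NAD/arsenate coupling system with diaphorase/resazurin was added; resorufin fluorescence (525/598 nm) was read after 20 min.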
Starred values were filed as active, the others as inactive; [ ] = another dose, or the depositor's remark. Only some compounds are listed: those with a hit (about 1.4% of all), similar ones and a draw of the others. Unless noted, calls come from the whole dose curve; as a rule, active = well fitted curve in the direction sought with a large enough effect; inconclusive = small, poorly fitted or top-dose-only effect, or another doubt; inactive = no such curve, though single readings can be large; an effect the other way counts as inactive or inconclusive. Unless noted, % is set by controls: 0 for no effect and ±100 for the full control effect; potency is the fitted concentration of half-maximal effect.

Screening O=C(Cc1cnn(-c2ccccc2)c1)c1ccc(O)c(O)c1O returned TbPYK inhibitor -13%, AmpC inh no detg -55%, LmPK inh 5%, RE007 growth inh 19%, AmpC detergent 0% and FBPA Giardia inh 3.5µM*.
Screening Cc1cc(C)n2nc(S(=O)(=O)N(CC(C)C)CC(C)C)nc2n1 returned TbPYK inhibitor -2%, AmpC inh no detg 10µM*, LmPK inh 0%, RE007 growth inh 0%, AmpC detergent inconclusive and FBPA Giardia inh 1%.
`Cc1cccc(NC(=O)NNC(=O)c2cc3ccccc3cc2O)c1C` gave TbPYK inhibitor 2%, AmpC inh no detg inconclusive, LmPK inh 3%, RE007 growth inh 18%, AmpC detergent 1% and FBPA Giardia inh 6%.
Screening COc1ccc(OC)c(-n2c(-c3ccc(O)cc3O)n[nH]c2=S)c1 returned TbPYK inhibitor inconclusive, AmpC inh no detg -20%, LmPK inh 8.9µM*, RE007 growth inh -4%, AmpC detergent -6% and FBPA Giardia inh -16%.
`CC(=O)c1cccc(NC(=O)c2c(-c3ccccc3)c(-c3ccccc3)nn(C)c2=O)c1` gave TbPYK inhibitor 7% and AmpC detergent 16%.
For CC(C)NC(=O)CSc1nc2ccccc2c(=O)n1Cc1ccc(C(=O)NC(C)C)cc1 the results were TbPYK inhibitor 0% and AmpC detergent 20%.
O=C(Nc1cc(Cl)ccc1Cl)c1cc(S(=O)(=O)N2CCCc3ccccc32)ccc1F was read as TbPYK inhibitor 2% and AmpC detergent 6%.
For COCCCNC(=O)CCc1c(C)nc2cc(-c3ccc(Cl)cc3)nn2c1C the results were TbPYK inhibitor 0% and AmpC detergent -15%.
`CCCc1cc(C(=O)Nc2cccc(C(C)=O)c2)no1` gave TbPYK inhibitor 1%, AmpC inh no detg -7%, LmPK inh 11%, RE007 growth inh 0%, AmpC detergent 3% and FBPA Giardia inh -5%.
For N/C(=N\OC(=O)c1ccc2c(c1)OCO2)c1ccncc1 the results were TbPYK inhibitor -4%, AmpC inh no detg -2%, LmPK inh 25µM*, RE007 growth inh -19%, AmpC detergent 3% and FBPA Giardia inh 2%.
For N#CC1(NC(=O)COC(=O)c2cc(O)c3ccccc3c2O)CCCCC1 the results were TbPYK inhibitor 28µM*, AmpC inh no detg -40%, RE007 growth inh inconclusive and AmpC detergent -15%.
For O=C1C=CC(=O)N1c1ccc(-c2nc3ccccc3o2)cc1 the results were TbPYK inhibitor 11µM* and RE007 growth inh 6.3µM*.
Cc1cc(C=c2sc3nc4ccccc4n3c2=O)c(C)n1-c1ccccc1 was read as TbPYK inhibitor 0%.
`COc1ccccc1C(=O)NCC(=O)N/N=C/c1cc(Br)ccc1OCc1ccccc1` gave TbPYK inhibitor -2%, AmpC inh no detg 25µM*, LmPK inh 0%, RE007 growth inh 3%, AmpC detergent 2% and FBPA Giardia inh -11%.
O=C(COC(=O)/C=C/c1cccs1)Nc1nc(-c2cccc(Br)c2)cs1 was read as TbPYK inhibitor 1%, AmpC inh no detg 6.3µM*, LmPK inh 0%, RE007 growth inh 6%, AmpC detergent -2% and FBPA Giardia inh 7%.
C/C(=N\NC(=O)c1nn(C)c(C)c1Br)c1cccc(NC(=O)c2ccoc2C)c1 was read as TbPYK inhibitor -5%, AmpC inh no detg 32µM*, LmPK inh -2%, RE007 growth inh 24%, AmpC detergent inconclusive and FBPA Giardia inh 3%.

Screening data as filed in PubChem BioAssay.
